# Measurements published in the supplement of paper PMC4466140.
# Molecular target: AgAbp1
# Test: SPOT peptide array binding signal intensity (averaged, normalized) (arbitrary units (background-subtracted, floor 0; scale differs between SH3 domains)); higher = stronger binding of the SH3 domain to the peptide
# Outline: (§1)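 GST-fused SH3 domains from four yeast species were expressed in E. coli BL21(DE3), purified on glutathione Sepharose and incubated at 10 μg/ml overnight at 4°C in TBS-based blocking buffer on cellulose membranes carrying synthetic 15-mer peptides, with cysteines replaced by serines. Bound protein was detected with anti-GST antibody, an HRP anti-mouse secondary and luminol, then imaged and quantified with Genespotter. Binding signal is the normalized, background-subtracted spot intensity averaged over replicates, in arbitrary units that differ between domains.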
row,Binder,SPOT peptide array binding signal intensity
1,PSRRAPLQLPQLVNK,15

# Molecular target: AgBbc1
# Test: as above
# Outline: as §1
row,Binder,SPOT peptide array binding signal intensity
1,PSRRAPLQLPQLVNK,8.5

# Molecular target: AgBem1-D1
# Test: as above
# Outline: as §1
row,Binder,SPOT peptide array binding signal intensity
1,PSRRAPLQLPQLVNK,26

# Molecular target: AgBzz1-D1
# Test: as above
# Outline: as §1
row,Binder,SPOT peptide array binding signal intensity
1,PSRRAPLQLPQLVNK,13

# Molecular target: AgBzz1-D2
# Test: as above
# Outline: as §1
row,Binder,SPOT peptide array binding signal intensity
1,PSRRAPLQLPQLVNK,35

# Molecular target: AgCyk3
# Test: as above
# Outline: as §1
row,Binder,SPOT peptide array binding signal intensity
1,PSRRAPLQLPQLVNK,≤ 0

# Molecular target: AgFus1
# Test: as above
# Outline: as §1
row,Binder,SPOT peptide array binding signal intensity
1,PSRRAPLQLPQLVNK,≤ 0

# Molecular target: AgHof1
# Test: as above
# Outline: as §1
row,Binder,SPOT peptide array binding signal intensity
1,PSRRAPLQLPQLVNK,36.5

# Molecular target: AgHse1
# Test: as above
# Outline: as §1
row,Binder,SPOT peptide array binding signal intensity
1,PSRRAPLQLPQLVNK,≤ 0

# Molecular target: AgLsb1
# Test: as above
# Outline: as §1
row,Binder,SPOT peptide array binding signal intensity
1,PSRRAPLQLPQLVNK,214

# Molecular target: AgLsb4
# Test: as above
# Outline: as §1
row,Binder,SPOT peptide array binding signal intensity
1,PSRRAPLQLPQLVNK,≤ 0

# Molecular target: AgMyo5
# Test: as above
# Outline: as §1
row,Binder,SPOT peptide array binding signal intensity
1,PSRRAPLQLPQLVNK,≤ 0

# Molecular target: AgNbp2
# Test: as above
# Outline: as §1
row,Binder,SPOT peptide array binding signal intensity
1,PSRRAPLQLPQLVNK,3

# Molecular target: AgRvs167
# Test: as above
# Outline: as §1
row,Binder,SPOT peptide array binding signal intensity
1,PSRRAPLQLPQLVNK,≤ 0

# Molecular target: AgSho1
# Test: as above
# Outline: as §1
row,Binder,SPOT peptide array binding signal intensity
1,PSRRAPLQLPQLVNK,≤ 0

# Molecular target: AgSla1-D1-D2
# Test: as above
# Outline: as §1
row,Binder,SPOT peptide array binding signal intensity
1,PSRRAPLQLPQLVNK,6

# Molecular target: AgSla1-D3
# Test: as above
# Outline: as §1
row,Binder,SPOT peptide array binding signal intensity
1,PSRRAPLQLPQLVNK,1.5

# Molecular target: CaAbp1-D1
# Test: as above
# Outline: as §1
row,Binder,SPOT peptide array binding signal intensity
1,PSRRAPLQLPQLVNK,89.5

# Molecular target: CaAbp1-D2
# Test: as above
# Outline: as §1
row,Binder,SPOT peptide array binding signal intensity
1,PSRRAPLQLPQLVNK,52

# Molecular target: CaBbc1
# Test: as above
# Outline: as §1
row,Binder,SPOT peptide array binding signal intensity
1,PSRRAPLQLPQLVNK,279

# Molecular target: CaBem1-D1
# Test: as above
# Outline: as §1
row,Binder,SPOT peptide array binding signal intensity
1,PSRRAPLQLPQLVNK,11.5

# Molecular target: CaBzz1-D1
# Test: as above
# Outline: as §1
row,Binder,SPOT peptide array binding signal intensity
1,PSRRAPLQLPQLVNK,130

# Molecular target: CaBzz1-D2
# Test: as above
# Outline: as §1
row,Binder,SPOT peptide array binding signal intensity
1,PSRRAPLQLPQLVNK,41.8

# Molecular target: CaCyk3
# Test: as above
# Outline: as §1
row,Binder,SPOT peptide array binding signal intensity
1,PSRRAPLQLPQLVNK,3

# Molecular target: CaFus1
# Test: as above
# Outline: as §1
row,Binder,SPOT peptide array binding signal intensity
1,PSRRAPLQLPQLVNK,23.5

# Molecular target: CaHof1
# Test: as above
# Outline: as §1
row,Binder,SPOT peptide array binding signal intensity
1,PSRRAPLQLPQLVNK,≤ 0

# Molecular target: CaHse1
# Test: as above
# Outline: as §1
row,Binder,SPOT peptide array binding signal intensity
1,PSRRAPLQLPQLVNK,≤ 0

# Molecular target: CaLsb1
# Test: as above
# Outline: as §1
row,Binder,SPOT peptide array binding signal intensity
1,PSRRAPLQLPQLVNK,≤ 0

# Molecular target: CaLsb4
# Test: as above
# Outline: as §1
row,Binder,SPOT peptide array binding signal intensity
1,PSRRAPLQLPQLVNK,17

# Molecular target: CaMyo5
# Test: as above
# Outline: as §1
row,Binder,SPOT peptide array binding signal intensity
1,PSRRAPLQLPQLVNK,≤ 0

# Molecular target: CaNbp2
# Test: as above
# Outline: as §1
row,Binder,SPOT peptide array binding signal intensity
1,PSRRAPLQLPQLVNK,324

# Molecular target: CaRvs167
# Test: as above
# Outline: as §1
row,Binder,SPOT peptide array binding signal intensity
1,PSRRAPLQLPQLVNK,6

# Molecular target: CaRvs167-3
# Test: as above
# Outline: as §1
row,Binder,SPOT peptide array binding signal intensity
1,PSRRAPLQLPQLVNK,≤ 0

# Molecular target: CaSho1
# Test: as above
# Outline: as §1
row,Binder,SPOT peptide array binding signal intensity
1,PSRRAPLQLPQLVNK,6

# Molecular target: CaSla1-D1-D2
# Test: as above
# Outline: as §1
row,Binder,SPOT peptide array binding signal intensity
1,PSRRAPLQLPQLVNK,21

# Molecular target: CaSla1-D3
# Test: as above
# Outline: as §1
row,Binder,SPOT peptide array binding signal intensity
1,PSRRAPLQLPQLVNK,≤ 0

# Molecular target: ScAbp1
# Test: as above
# Outline: as §1
row,Binder,SPOT peptide array binding signal intensity
1,PSRRAPLQLPQLVNK,13

# Molecular target: ScBbc1
# Test: as above
# Outline: as §1
row,Binder,SPOT peptide array binding signal intensity
1,PSRRAPLQLPQLVNK,11.5

# Molecular target: ScBem1-D1
# Test: as above
# Outline: as §1
row,Binder,SPOT peptide array binding signal intensity
1,PSRRAPLQLPQLVNK,11

# Molecular target: ScBzz1-D1
# Test: as above
# Outline: as §1
row,Binder,SPOT peptide array binding signal intensity
1,PSRRAPLQLPQLVNK,12

# Molecular target: ScBzz1-D2
# Test: as above
# Outline: as §1
row,Binder,SPOT peptide array binding signal intensity
1,PSRRAPLQLPQLVNK,10

# Molecular target: ScCyk3
# Test: as above
# Outline: as §1
row,Binder,SPOT peptide array binding signal intensity
1,PSRRAPLQLPQLVNK,≤ 0

# Molecular target: ScFus1
# Test: as above
# Outline: as §1
row,Binder,SPOT peptide array binding signal intensity
1,PSRRAPLQLPQLVNK,≤ 0

# Molecular target: ScHof1
# Test: as above
# Outline: as §1
row,Binder,SPOT peptide array binding signal intensity
1,PSRRAPLQLPQLVNK,0.5

# Molecular target: ScHse1
# Test: as above
# Outline: as §1
row,Binder,SPOT peptide array binding signal intensity
1,PSRRAPLQLPQLVNK,35.5

# Molecular target: ScLsb1
# Test: as above
# Outline: as §1
row,Binder,SPOT peptide array binding signal intensity
1,PSRRAPLQLPQLVNK,123

# Molecular target: ScLsb2
# Test: as above
# Outline: as §1
row,Binder,SPOT peptide array binding signal intensity
1,PSRRAPLQLPQLVNK,5

# Molecular target: ScLsb3
# Test: as above
# Outline: as §1
row,Binder,SPOT peptide array binding signal intensity
1,PSRRAPLQLPQLVNK,86

# Molecular target: ScLsb4
# Test: as above
# Outline: as §1
row,Binder,SPOT peptide array binding signal intensity
1,PSRRAPLQLPQLVNK,≤ 0

# Molecular target: ScMyo3
# Test: as above
# Outline: as §1
row,Binder,SPOT peptide array binding signal intensity
1,PSRRAPLQLPQLVNK,≤ 0

# Molecular target: ScMyo5
# Test: as above
# Outline: as §1
row,Binder,SPOT peptide array binding signal intensity
1,PSRRAPLQLPQLVNK,1.5

# Molecular target: ScNbp2
# Test: as above
# Outline: as §1
row,Binder,SPOT peptide array binding signal intensity
1,PSRRAPLQLPQLVNK,17

# Molecular target: ScPex13
# Test: as above
# Outline: as §1
row,Binder,SPOT peptide array binding signal intensity
1,PSRRAPLQLPQLVNK,≤ 0

# Molecular target: ScRvs167
# Test: as above
# Outline: as §1
row,Binder,SPOT peptide array binding signal intensity
1,PSRRAPLQLPQLVNK,5.67

# Molecular target: ScSho1
# Test: as above
# Outline: as §1
row,Binder,SPOT peptide array binding signal intensity
1,PSRRAPLQLPQLVNK,35

# Molecular target: ScSla1-D1-D2
# Test: as above
# Outline: as §1
row,Binder,SPOT peptide array binding signal intensity
1,PSRRAPLQLPQLVNK,394

# Molecular target: ScSla1-D3
# Test: as above
# Outline: as §1
row,Binder,SPOT peptide array binding signal intensity
1,PSRRAPLQLPQLVNK,32

# Molecular target: SpAbp1-D1
# Test: as above
# Outline: as §1
row,Binder,SPOT peptide array binding signal intensity
1,PSRRAPLQLPQLVNK,59

# Molecular target: SpBbc1
# Test: as above
# Outline: as §1
row,Binder,SPOT peptide array binding signal intensity
1,PSRRAPLQLPQLVNK,≤ 0

# Molecular target: SpBzz1-D1
# Test: as above
# Outline: as §1
row,Binder,SPOT peptide array binding signal intensity
1,PSRRAPLQLPQLVNK,134

# Molecular target: SpBzz1-D2
# Test: as above
# Outline: as §1
row,Binder,SPOT peptide array binding signal intensity
1,PSRRAPLQLPQLVNK,≤ 0

# Molecular target: SpCyk3
# Test: as above
# Outline: as §1
row,Binder,SPOT peptide array binding signal intensity
1,PSRRAPLQLPQLVNK,≤ 0

# Molecular target: SpHof1
# Test: as above
# Outline: as §1
row,Binder,SPOT peptide array binding signal intensity
1,PSRRAPLQLPQLVNK,7.75

# Molecular target: SpHof1-2
# Test: as above
# Outline: as §1
row,Binder,SPOT peptide array binding signal intensity
1,PSRRAPLQLPQLVNK,1.25

# Molecular target: SpHof1-3
# Test: as above
# Outline: as §1
row,Binder,SPOT peptide array binding signal intensity
1,PSRRAPLQLPQLVNK,89.8

# Molecular target: SpHse1
# Test: as above
# Outline: as §1
row,Binder,SPOT peptide array binding signal intensity
1,PSRRAPLQLPQLVNK,≤ 0

# Molecular target: SpLsb1
# Test: as above
# Outline: as §1
row,Binder,SPOT peptide array binding signal intensity
1,PSRRAPLQLPQLVNK,45.2

# Molecular target: SpLsb4
# Test: as above
# Outline: as §1
row,Binder,SPOT peptide array binding signal intensity
1,PSRRAPLQLPQLVNK,2

# Molecular target: SpMyo1
# Test: as above
# Outline: as §1
row,Binder,SPOT peptide array binding signal intensity
1,PSRRAPLQLPQLVNK,0.5

# Molecular target: SpNbp2
# Test: as above
# Outline: as §1
row,Binder,SPOT peptide array binding signal intensity
1,PSRRAPLQLPQLVNK,3

# Molecular target: SpPex13
# Test: as above
# Outline: as §1
row,Binder,SPOT peptide array binding signal intensity
1,PSRRAPLQLPQLVNK,≤ 0

# Molecular target: SpRvs167
# Test: as above
# Outline: as §1
row,Binder,SPOT peptide array binding signal intensity
1,PSRRAPLQLPQLVNK,1.67

# Molecular target: SpSla1-D1-D2
# Test: as above
# Outline: as §1
row,Binder,SPOT peptide array binding signal intensity
1,PSRRAPLQLPQLVNK,≤ 0

# Molecular target: SpSla1-D3
# Test: as above
# Outline: as §1
row,Binder,SPOT peptide array binding signal intensity
1,PSRRAPLQLPQLVNK,≤ 0
